In PubChem BioAssay AID1508600 (Functional Genomics Laboratory (NCATS/FGL), 2020):
Out of some 53,000 sequences screened, about 3,700 (7%) were called active. The sample as a whole holds a higher share of actives than the screen did. A number with no mark means an inactive call.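 Rule for the calls: active = gene knockdowns whose robust z-score for IL-1 alpha signal is at least 2 or at most -2, so actives lie on both sides; inactive = the rest.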

Test: Components of the Cytosolic LPS Sensing Pathway: Gene Identification via Genome-wide siRNA Screen;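 note: robust z of the log signal after scaling to non-targeting control siRNA wells of the plate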
Settings: RAW264.7 macrophages, IL-1a HTRF, actives lie on both sides, screened at 100 nM (by protocol), cells primed 5 h with Pam3CSK4 first
Outline: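 RAW264.7; siRNA 100 nM final, RNAiMAX, 48h 37 degrees C; Pam3CSK4 5 h; LipidA + TransIT-TKO 24 h; IL-1a HTRF; CellTiter-Glo viability; robust z vs negative-control median.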
With GCAUCAGAGAAGUGCGAGCTT against Pafah2 the z-score was -0.0121. With CCUGCUGGGAUUUAUUCAATT against Pmvk the z-score was 2.52 (active). GGUGUGAUGGAGUUCUUAUTT against Ndufs1 showed a z-score of -0.94. Sequence GGAAAAUCCCUCUUUGGCUTT against Sez6l2 has a z-score of -0.566. With CCAGGAUCCUGUUUCUGACTT against AF067061 the z-score was 2.19 (active). With GGAUAGAUUUUAGGUAUUGTT against Htr5b the z-score was -0.475. Work on GCUACCUUCAGACAAGCACTT against Prss32 yielded a z-score of -0.877. GGCCCAUCACUUACUAAAGTT against Exoc3l gave a z-score of 0.224. For GGUUCUCGGUAAAUCCUGCTT against Slc35b1, the z-score was -1.07. In the case of GGAUAACUAUAUUCCAGUGTT against Rhobtb3, the z-score is reported as 0.885. For GGCUUCCUAUCUGAUUACUTT against Acsl4, the z-score was 0.498. For GGCCAUGCCUUUGUAUGCUTT against Tbc1d25, the z-score was -0.155. With CGACUUUGGACAAAAAUUGTT against Kdm2a the z-score was 0.638. For CGUGGAUAAAGAUAACCCGTT against Znrd2, the z-score was -0.117. For GGUAGAGAACCAUUUGCUGTT against Dtnbp1, the z-score was -0.376. CCCUCAGUUGGUCACAUGUTT against Mpc1 showed a z-score of -0.182. With GGAGCAGAAGUCAAUCAGGTT against Myo1b the z-score was 0.419. GGUUUGAAAGGAGAAAGAGTT against Col4a6 gave a z-score of 0.366. In the case of GGCAAGUCUGUGUGCAGAUTT against Olfr267, the z-score is reported as 0.579. Work on “GGUAGACCAGCUUAAGAAGTT against Gngt1” yielded a z-score of -0.0811. With GGAUUACAGGCAUUUGGUUTT against Hmgn1 the z-score was 3.01 (active). With GGAUUCAAGGAAGGCCUUCTT against Myl7 the z-score was -0.146. With GCUUCACCUGACAAUGACUTT against Tsc22d3 the z-score was 1.2. In the case of GGCUUAAGUUAGGCAAACUTT against Crtc3, the z-score is reported as -0.0675. CGAGAGAAGCCCAUCAUCATT against Nrg4 gave a z-score of 1. For GGGCUUAAGGAAUAAACCATT against Phtf2, the z-score was -0.317. With GCCAUUGGGUGUAACAUUUTT against Mpp6 the z-score was 3.35 (active). For CGAAGUGGUUUUAUGUACUTT against Cdkn2b, the z-score was -2.39 (active). With “GCAAUGUGAGAAUUUUAACTT against Psg26” the z-score was 2.03 (active). In the case of GGAGAAGAAAGAAAAGCUUTT against Nusap1, the z-score is reported as -1.74. With GGAACAAGUGGCUGAAGAUTT against Cyp11b2 the z-score was 0.566. For GAUAUGUGCACAAUUCUGCTT against Vmn1r201, the z-score was -2.3 (active). In the case of GGAUUGCUUCACCACAUGUTT against Fes, the z-score is reported as 2.44 (active). With GGACUUAUGAGCAAAUAAATT against Rprd1a the z-score was 0.494. With GCAAUGGACUACUGCUGCUTT against Olfr704 the z-score was -2.26 (active). In the case of GGGCCUCCUUCUCAUCAUUTT against Scarf2, the z-score is reported as 0.9. For GCUGAAAUAUGUGAGAGCATT against Sdcbp, the z-score was 0.016. For GGCUCAGUGAAGGCAAGUUTT against Hspb2, the z-score was 2.56 (active). For GCAUGUUCGUGGAAGUACUTT against Got1l1, the z-score was 0.0202. GGGAUUCAGUAUAAAACACTT against Nup37 gave a z-score of -1.25. In the case of GGAUUUUACAGUUUUUGGATT against Pccb, the z-score is reported as 1.01. For GCAAGACCCAAGAGUUACATT against Soat2, the z-score was -2.07 (active). Work on GGUAUUUAAUGGAAGCCUGTT against Acp7 yielded a z-score of -0.537. Sequence “GCACCUCUUGGACAAAAUUTT against Tsc1” has a z-score of -1.59. In the case of GGUCAGUCAACAUGAACUUTT against Acad9, the z-score is reported as 0.0973. Sequence GGAAUCUUCCAGAACUAAATT against Rufy1 has a z-score of 0.912. Work on GGAUUUUCACAUUGCAUCUTT against Dmrtc1a yielded a z-score of 1.49. For GGUGGACAAGGCAAUACAGTT against Mmp20, the z-score was 4.46 (active). In the case of GGUGUUAACAAAAUGUACCTT against Phyh, the z-score is reported as 2.54 (active). With GCCUUAAAAGACCUGACGUTT against Abca8b the z-score was 2.12 (active). With GGUCUUCAAGAACUGUAGCTT against Bcl11b the z-score was 1.09. GCUUCACGAUUAAAACUAATT against Ltb4r1 showed a z-score of 0. In the case of GCUUAUGUUUCUGCCACUCTT against Olfr1136, the z-score is reported as 0.124. For GUAUAGUGUAUCUCAUCAUTT against Olfr1107, the z-score was 1.56. GGAGAAGUCUUCAUUUGAATT against Tubgcp2 gave a z-score of -0.331. CGCUCCAUUGCUCAGUAUUTT against Vtn gave a z-score of 1.63. GGCAAACCUGCUUUCAUGGTT against Smc5 gave a z-score of 0.282. GCAAUUGAAAGUGAACAAUTT against Olfr1360 gave a z-score of -0.935. Sequence CACUGCUGUAAUCCCUAUGTT against Olfr1002 has a z-score of 0.4. Work on GGCUGUGAGAACGAUGCAATT against Fam151a yielded a z-score of -1.08. GGCCUGUUUUGAAGUAGAATT against B630019K06Rik showed a z-score of 0.352. For GCAGUUGACAUUUACUCUCTT against Nol10, the z-score was 2.36 (active). GGUUAUCCGUGGUAACCAUTT against Taok3 gave a z-score of 0.78. With GGUCAGAUACAAUGUAUAUTT against Ap1s3 the z-score was -0.793. With GCCAAUUUGAAGGUUUUCATT against Tlr8 the z-score was 1.58. Sequence GCUAAUCACCAAAGCUGAGTT against Larp7 has a z-score of 0.546. With GCAUCACUGGAAAUCUUACTT against Olfr807 the z-score was -2.31 (active). CGAGAAGGGAUUUUAGAAGTT against A830018L16Rik showed a z-score of -0.92. GGACCAAGUAUCAUGAUGUTT against Zfp369 gave a z-score of 0.222. In the case of GCCCUCUUAUCUGAAUAAUTT against Stk17b, the z-score is reported as 2.19 (active). In the case of GGAUGUCAGGACAAAACCATT against Olfr1335, the z-score is reported as -2.51 (active). “GGAGUACGAGCAAAUGGUGTT against Nfkbia” showed a z-score of 0.5. In the case of CGUGACCAUCAGGCUAAAGTT against Ecrg4, the z-score is reported as 3.42 (active). GGAUAACUACAGGAAUAAGTT against Spam1 showed a z-score of -0.701. For GGACUUAACUAGUUGACAATT against Pclaf, the z-score was -1.06. Work on GGAUCCAAGGGCAAAAGAUTT against St6galnac1 yielded a z-score of -1.36. Sequence GGAAGUCAUUUUUUCCAAGTT against Msantd4 has a z-score of 1.12. Work on GGUCCUUUUUUCAACCAGCTT against Sh3gl1 yielded a z-score of -0.259. For GCCUUAAGAGAUGUAUUUCTT against Vmn1r33, the z-score was -0.042. With GGUGUUCUUUGACAGUGCCTT against Atp5d the z-score was 0.107. GGAUAAUGAGCUGAACAUATT against Nek7 showed a z-score of -0.0844. CCUUUACGUUUCUGUGUCUTT against Slc37a4 showed a z-score of -1.19. For CCUGGUUAAAGGUUAUCCATT against Commd7, the z-score was -3.9e-05. For CCGUCAUCUACACCUAUUUTT against Olfr525, the z-score was 0.102. GCCCAUGUGUAAUACAUUUTT against Prps1 showed a z-score of 0.789. In the case of GGAACUCUUUUCCUAAAAUTT against Slco1a5, the z-score is reported as -0.838. Work on GGAAGAACUGAUUGAAGAGTT against Sptlc1 yielded a z-score of -0.789. With GCGGGCCAUAAAGAGACAUTT against Timm17a the z-score was -0.164. In the case of GCUAAGACUCUUGAAUCAGTT against Zfp280d, the z-score is reported as 3.72 (active). Sequence UAUACCUUAGUGCUGAGGGTT against Olfr736 has a z-score of -1.02. For GGAAAGCUCUUUGUGUCGGTT against Gramd3, the z-score was -0.476. GGAUGACAAAAAUUUCAAGTT against St14 showed a z-score of -0.283. Work on CCUUAAACUUGGCCGAGGUTT against Trmt112 yielded a z-score of 0.748. With CCACCUUGGUCUAAUUUCUTT against Slitrk4 the z-score was -2.06 (active). In the case of CCUCGAGUGGUUGGAUAAGTT against Vps25, the z-score is reported as -2 (active). With GGAUACAGAAGGUUUUCUUTT against Abcd4 the z-score was -0.137. Sequence GGUUGAAGAGCAUGAGAGCTT against A330041J22Rik has a z-score of 1.01. In the case of GGCUUUCUUCAACCUGAGUTT against Duoxa1, the z-score is reported as -2.43 (active). In the case of GCCCACAGUCAUUAAACUATT against Nipal4, the z-score is reported as 0.723. In the case of GGUCACCCUGUUUAGGCCUTT against Fgd3, the z-score is reported as 0.571. GCAUAUGGACUUUCUGUCATT against Iws1 showed a z-score of -0.157. For GGAUGUUUUAACUUGGAAATT against Sema5a, the z-score was 2.25 (active). For GGCUGUUUGCCAAAAAAAATT against Ppp1r16a, the z-score was -0.36. Work on GGCCUUGGCAAUUAUUUGUTT against Syap1 yielded a z-score of -0.0759. GGACACAAGCCUAUUCCAATT against Rffl showed a z-score of 1.59. Work on GGGCAAUCGACUGAGAAUUTT against Lingo4 yielded a z-score of -0.0246. Sequence GGAUAUUCAAAUGGGUGCCTT against Bcl7b has a z-score of 0.538. For GGAUUUCACUUGAGAAUGATT against Grem1, the z-score was -0.905.
